The source of these data is PubChem BioAssay (NCI).

Experiment [1] can be described thus: NCI Yeast Anticancer Drug Screen. Data for the rad50 strain (AID 155).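 Note: 0% = growth of vehicle-only cultures of the same strain.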 The following applies: S. cerevisiae rad50 strain growth inhibition; at 50.0 µM; hits give high values. The procedure, abridged:
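Relative growth inhibition (compound vs vehicle) was measured in yeast with a defined repair-gene alteration.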

Experiment [2] can be described thus: NCI Yeast Anticancer Drug Screen. Data for the mec2-1 strain (AID 157). The following applies: S. cerevisiae mec2-1 strain, at 50.0 µM, hits give high values. The procedure, abridged:
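Mutant yeast (mec2-1) grown with compound; growth inhibition relative to vehicle control reported.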

A short description of experiment [3]: NCI Yeast Anticancer Drug Screen. Data for the sgs1 mgt1 strain (AID 161).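 Note: 0% = growth of cultures given vehicle only.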 The following applies: S. cerevisiae sgs1 mgt1 strain, at 50.0 µM, hits give high values. The procedure, abridged:
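Compounds are added to genetically altered yeast, and growth is compared with cultures given vehicle alone to give percent inhibition.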

The nature of experiment [4]: NCI Yeast Anticancer Drug Screen. Data for the cln2 rad14 strain (AID 165).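 Note: 0% = growth equal to vehicle treated cultures.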 The settings on record: S. cerevisiae cln2 rad14 strain, at 50.0 µM, hits give high values. The procedure, abridged:
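Readout is yeast growth inhibition versus vehicle-treated controls, using a strain with cln2 and rad14 alterations exposed to compound.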

Experiment [5] can be described thus: NCI Yeast Anticancer Drug Screen. Data for the bub3 strain (AID 167). The settings on record: S. cerevisiae bub3 mutant strain, at 50.0 µM, hits give high values. The procedure, abridged: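 Screening used yeast with an engineered genetic alteration affecting cell cycle control. Compound-exposed cultures were compared with vehicle cultures, and reduced growth was taken as inhibition.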

A short description of experiment [6]: NCI Yeast Anticancer Drug Screen. Data for the mlh1 rad18 strain (AID 175). The following applies: S. cerevisiae mlh1 rad18 strain growth inhibition; at 50.0 µM; hits give high values. The procedure, abridged:
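Genetically defined yeast (DNA repair-deficient) exposed to compounds; growth inhibition determined relative to vehicle.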

The panel holds about 79,000 compounds, 15% with a hit somewhere; the sample as a whole holds those more often. Unmarked numbers belong to inactive results. Calls of active or inactive are those of the source. Cut-off read from the data, not from the text of the source: active = growth inhibition above about 70%; inactive = the rest.

`COCn1cnc2c(=O)n(-c3ccc(OC)cc3)c(=S)n(-c3ccc(OC)cc3)c21`: the growth inhibition in experiment [1] is 21.1%; in experiment [2], -13.7%; in experiment [3] it was -28.9%; in experiment [4], -2.65%; in experiment [5], -21.4%; in experiment [6], -53.1%.
For `CCOC(=O)CN/N=C(\N)CSS(=O)(=O)O`, the growth inhibition is -5.25% in experiment [1]; -17.4% in experiment [2]; -2.05% in experiment [3]; 13.3% in experiment [4]; 9.65% in experiment [5]; 3.05% in experiment [6].
As to `CSC1(C)CC2C(CC1N1CCOCC1)C2(C)C` (centres undefined), the growth inhibition in experiment [1] is -28.4%; in experiment [2] it was -33.9%; in experiment [3] it was -41.6%; in experiment [4] it was -14.2%; in experiment [5] it was -33.4%; in experiment [6], -26.2%.
As to `O=S(=O)(Nc1ccc(Cl)cc1)c1ccc(F)cc1`, the growth inhibition in experiment [1] was -9.45%; in experiment [2] it was -15.8%; in experiment [3], -11.6%; in experiment [4] it was 11.9%; in experiment [5] it was -29.1%; in experiment [6], 3.95%.
Consider `CCC1=C(O)C(=O)C(C)(C)C1=O`, for which the growth inhibition in experiment [1] is -5.85%; in experiment [2], -5.2%; in experiment [3], -3.15%; in experiment [4], -2.7%; in experiment [5], 15.9%; in experiment [6], 9.45%.
For the molecule `[CH3][Ga]([CH3])[O]c1ccccc1C=O`, the growth inhibition in experiment [1] was -3.6%; in experiment [2], -17.6%; in experiment [3], -10.8%; in experiment [4] it was -80.7%; in experiment [5], -30.3%; in experiment [6], -21.4%.
With `CCOC(=O)/C=C/CC1CCNC1` (centres undefined), the growth inhibition is -22.8% in experiment [1]; -2.6% in experiment [2]; -13.4% in experiment [3]; -52% in experiment [4]; -1.5% in experiment [5]; -6% in experiment [6].
Take `C[n+]1cc(N)cc2ccccc21`: the growth inhibition in experiment [1] is 1.65%; in experiment [2], -4.9%; in experiment [3], -6.75%; in experiment [4] it was 3.3%; in experiment [5] it was 9.8%; in experiment [6] it was -16.4%.
Take `Clc1ccc(C2NC(c3ccccc3)c3c(ccc4ccccc34)O2)cc1Cl` (centres undefined): the growth inhibition in experiment [1] was 86.2% (active); in experiment [2], 92.6% (active); in experiment [3], 92.2% (active); in experiment [4] it was 88.2% (active); in experiment [5], 90.5% (active); in experiment [6], 92.1% (active).
In the case of `Cn1c2ccccc2c2c3c(ccc21)C(=O)c1ccccc1C3=O`, the growth inhibition in experiment [1] was 6.85%; in experiment [2], -3.9%; in experiment [3], 7.15%; in experiment [4], -62.6%; in experiment [5], 8.2%; in experiment [6], -2.5%.
As to `CN1N=C2c3ccccc3OC(c3ccccc3)[C@H]2C1c1ccccc1` (some centres undefined), the growth inhibition in experiment [1] is -46.8%; in experiment [2], -47.2%; in experiment [3], -40.2%; in experiment [4], -3.8%; in experiment [5], -61.4%; in experiment [6], -41.7%.
On to `CCC1=Nc2ccccc2C(c2ccccc2)NC1=O` (centres undefined), for which the growth inhibition in experiment [1] was -2%; in experiment [2], -19.7%; in experiment [3], 4.5%; in experiment [4] it was 6%; in experiment [5], -9.65%; in experiment [6], 24.9%.
As for `CC1(C)CC(=O)C(C(c2ccc3c(c2)CCC3)C2C(=O)CC(C)(C)CC2=O)C(=O)C1`, the growth inhibition was -18.1% in experiment [1]; -27.9% in experiment [2]; -31.1% in experiment [3]; 23.9% in experiment [4]; -26.3% in experiment [5]; -21.4% in experiment [6].
Take `c1ccc(-c2cc(-c3ccccc3)c(-c3ccccc3)c(-c3ccccc3)c2)cc1`: the growth inhibition in experiment [1] was 32.1%; in experiment [2], 10.1%; in experiment [3], 19.4%; in experiment [4] it was 12.4%; in experiment [5], -4.1%; in experiment [6] it was 13%.
Consider `COc1cc(OC)c(OC)cc1/C=N/N=C(\N)NO`, for which the growth inhibition was -12.3% in experiment [1]; 0.5% in experiment [2]; -1.95% in experiment [3]; 3.05% in experiment [4]; -13.1% in experiment [5]; -10.4% in experiment [6].
With `COc1ccccc1NC(=O)C1=C(C)NC(C)=C(C(=O)Nc2ccccc2OC)C1c1c(Cl)cccc1Cl`, the growth inhibition is 15.6% in experiment [1]; 3.75% in experiment [2]; -11.8% in experiment [3]; -6.05% in experiment [4]; 0.2% in experiment [5]; 26.6% in experiment [6].
For `O=c1oc2ccc(Br)cc2cc1CCS`, the growth inhibition in experiment [1] was 9.9%; in experiment [2], 21.2%; in experiment [3] it was -4.7%; in experiment [4], 10.8%; in experiment [5], 9.55%; in experiment [6], -9.35%.
For `CCN(CC)c1ccc(/C=N/NC(=O)NN)cc1`, the growth inhibition in experiment [1] was 4.35%; in experiment [2], -20.9%; in experiment [3] it was -15.4%; in experiment [4], -13.1%; in experiment [5], -7.95%; in experiment [6], -5.3%.
For `Cc1cc(=O)[nH]c(NNC(C#N)c2ccc([N+](=O)[O-])cc2)n1` (centres undefined), the growth inhibition is -18.5% in experiment [1]; 0.35% in experiment [2]; -36.1% in experiment [3]; -8.8% in experiment [4]; -30.6% in experiment [5]; -50.9% in experiment [6].
With `COC(=O)C1CCC(=O)N1CN(C(C)=O)c1ccccc1` (centres undefined), the growth inhibition in experiment [1] was 10.1%; in experiment [2] it was 8.6%; in experiment [3] it was -14.1%; in experiment [4], 9%; in experiment [6] it was -30.6%.
On to `Cc1ccc(-c2cc(=O)c3cc(C)c(C)c(C(=O)O)c3o2)cc1`, for which the growth inhibition is 3.15% in experiment [1]; 0.25% in experiment [2]; 10.8% in experiment [3]; 19.9% in experiment [4]; 10.8% in experiment [6].
